Test systems include SR leukemia; RPMI-8226 leukemia; OVCAR-8 ovarian; OVCAR-5 ovarian; OVCAR-4 ovarian; SK-OV-3 ovarian; IGROV1 ovarian; OVCAR-3 ovarian; HS 578T breast; NCI/ADR-RES ovarian.
Common to all, as to test: NCI-60 one-dose screen, 48 h (100 = growth as untreated, 0 = no growth, -100 = all killed)
Holding throughout (conditions): 10 µM unless noted

For 13 compounds, growth results are on record in PubChem BioAssay (NCI).

The panel holds about 83,000 compounds, 20% with a hit somewhere; the sample as a whole holds those more often.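 Compound tested at a single concentration for 48 hours in 96-well plates; a percent growth value below 10 was scored as active.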 Values without a mark were called inactive. Activity calls are given as the source filed them.

Regarding `CC(=O)c1cc2c(N)c(C(=O)Nc3cccc4ccncc34)sc2nc1C`, the growth was 49.8% in the assay on SR leukemia; 103% with RPMI-8226 leukemia; 108% in the assay on OVCAR-8 ovarian; 106% in the assay on OVCAR-5 ovarian; 110% with OVCAR-4 ovarian; 93.4% in the assay on SK-OV-3 ovarian. Besides, the growth was 101% in the assay with IGROV1 ovarian, 103% in the assay on OVCAR-3 ovarian, 91.3% in the assay with HS 578T breast and 108% in the assay with NCI/ADR-RES ovarian.

For the compound `CC(=O)Nc1ccc(-n2cnc3cc(-c4ccc(OCCN5CCCCC5)cc4)ccc32)cc1`, the growth in the assay with SR leukemia is -9.89% (active); in the assay with RPMI-8226 leukemia it was 54%; with OVCAR-8 ovarian it was 87.1%; with OVCAR-5 ovarian, 104%; with OVCAR-4 ovarian, 82.6%; in the assay on SK-OV-3 ovarian, 139%. In addition, the growth in the assay on IGROV1 ovarian was 97.4%; in the assay on OVCAR-3 ovarian, 98.4%; in the assay on HS 578T breast, 95.3%; in the assay on NCI/ADR-RES ovarian, 97.2%.

As to `C[C@H]1[C@H](C)CC[C@]2(C(=O)NCC#CCN3CCN(C)CC3)CC[C@]3(C)C(=CC[C@@H]4[C@@]5(C)Cc6c([nH]c7ccccc67)C(C)(C)[C@@H]5CC[C@]43C)[C@H]12`, the growth in the assay with SR leukemia is 4.29% (active); in the assay on RPMI-8226 leukemia, 67%; with OVCAR-8 ovarian, 90.2%; with OVCAR-5 ovarian, 94.4%; in the assay on OVCAR-4 ovarian, 83.2%; in the assay on SK-OV-3 ovarian, 86.9%. Besides, the growth was 93.6% with IGROV1 ovarian, 82.6% in the assay with OVCAR-3 ovarian, 82.8% in the assay with HS 578T breast and 82.8% in the assay on NCI/ADR-RES ovarian.

Take `COc1ccc(C(=O)CSc2nc(-c3cc(OC)ccc3OC)cc(-c3ccc(Cl)cc3)c2C#N)cc1`: the growth in the assay with SR leukemia is 65.3%; in the assay on RPMI-8226 leukemia, 78.5%; with OVCAR-8 ovarian it was 61.2%; with OVCAR-5 ovarian, 81.2%; in the assay on OVCAR-4 ovarian it was 24.8%; in the assay with SK-OV-3 ovarian, 33.3%. Further, the growth with IGROV1 ovarian is 62.4%; in the assay with OVCAR-3 ovarian, 98.1%; in the assay with HS 578T breast, 57.8%; with NCI/ADR-RES ovarian it was 77.5%.

As for `CCCC/C=N/NC(=S)NCc1ccccc1`, the growth is 95% in the assay with SR leukemia; 97.6% in the assay on RPMI-8226 leukemia; 97.5% in the assay on OVCAR-8 ovarian; 92.7% in the assay with OVCAR-5 ovarian; 96.3% with OVCAR-4 ovarian; 88.9% in the assay on SK-OV-3 ovarian. Also, the growth in the assay with IGROV1 ovarian is 110%; with OVCAR-3 ovarian, 104%; in the assay on HS 578T breast it was 95%; with NCI/ADR-RES ovarian, 104%.

On to `COc1cc2oc(-c3cccc(C(=O)Nc4ccc5c(c4)OCO5)c3)cc(=O)c2c(O)c1OC`, for which the growth in the assay with SR leukemia is 75.9%; in the assay on RPMI-8226 leukemia, 79.8%; with OVCAR-8 ovarian, 30.6%; in the assay with OVCAR-5 ovarian, 88.9%; with OVCAR-4 ovarian it was 0.0679% (active); in the assay with SK-OV-3 ovarian, 91.4%. In addition, the growth in the assay with IGROV1 ovarian is 81.6%; with OVCAR-3 ovarian, 89.5%; with HS 578T breast, 72.7%; in the assay with NCI/ADR-RES ovarian it was 70.6%.

`CCOC(=O)c1cc(C(=O)c2ccc(OC)c(OC)c2)n2ccc(/C=C/c3cc[n+](CC(=O)c4ccc(OC)c(OC)c4)cc3)cc12`: the growth in the assay with SR leukemia was 92.2%; in the assay on RPMI-8226 leukemia it was 81.4%; in the assay with OVCAR-8 ovarian it was 95.5%; in the assay with OVCAR-5 ovarian it was 99.9%; in the assay with OVCAR-4 ovarian, 90.9%; with SK-OV-3 ovarian, 102%. Moreover, the growth in the assay with IGROV1 ovarian was 88.6%; in the assay on OVCAR-3 ovarian, 102%; in the assay with HS 578T breast, 102%; in the assay with NCI/ADR-RES ovarian, 98.6%.

In the case of `C=C1C(=O)O[C@H]2[C@H]1CC/C(CNS(=O)(=O)c1cccc3ccccc13)=C\CC[C@@]1(C)O[C@@H]21`, the growth is 10.7% in the assay with SR leukemia; -16.5% (active) with RPMI-8226 leukemia; 38.5% in the assay with OVCAR-8 ovarian; 61.9% with OVCAR-5 ovarian; 42.8% with OVCAR-4 ovarian; 107% in the assay on SK-OV-3 ovarian. Moreover, the growth in the assay on IGROV1 ovarian was 15.4%; with OVCAR-3 ovarian, 11.1%; in the assay on HS 578T breast, 60.9%; in the assay on NCI/ADR-RES ovarian it was 74.3%.

For `Cc1cc2nc3c4ccc(Br)cc4n(CCN(C)C)c3nc2cc1C`, the growth in the assay on SR leukemia was -2.61% (active); with RPMI-8226 leukemia, -30.4% (active); in the assay on OVCAR-8 ovarian it was 21.6%; in the assay on OVCAR-5 ovarian, 25.1%; with OVCAR-4 ovarian, 12.3%; in the assay on SK-OV-3 ovarian, 33.8%. For the same compound, the growth in the assay on IGROV1 ovarian was 4.76% (active); in the assay with OVCAR-3 ovarian, 21.1%; in the assay with HS 578T breast it was 53.9%; in the assay on NCI/ADR-RES ovarian, 17%.

As to `C=C(C)[C@@H]1CC[C@]2(CN)CC[C@]3(C)[C@H](CC[C@@H]4[C@@]5(C)CCCNC(C)(C)[C@@H]5CC[C@]43C)[C@@H]12`, the growth was -38.7% (active) with SR leukemia; -43.8% (active) in the assay on RPMI-8226 leukemia; -59.6% (active) with OVCAR-8 ovarian; -23% (active) in the assay with OVCAR-5 ovarian; -70.9% (active) with OVCAR-4 ovarian; 86.1% with SK-OV-3 ovarian. In addition, the growth was -81.9% (active) in the assay on IGROV1 ovarian, -85.8% (active) with OVCAR-3 ovarian, -42.3% (active) with HS 578T breast and -52% (active) with NCI/ADR-RES ovarian.

Turning to `N#CC1=C(/N=C/c2ccccc2)Oc2c(ccc3ccccc23)C1c1ccc([N+](=O)[O-])cc1` (stereo not given), the growth with SR leukemia was 81%; with RPMI-8226 leukemia, 92%; with OVCAR-8 ovarian, 95%; with OVCAR-5 ovarian, 101%; in the assay with OVCAR-4 ovarian, 88.2%; with SK-OV-3 ovarian, 86.9%. Moreover, the growth with IGROV1 ovarian is 56.6%; in the assay on OVCAR-3 ovarian, 86.4%; in the assay on HS 578T breast, 91.6%; in the assay with NCI/ADR-RES ovarian, 95.6%.

On to `O=C(Cc1ccc(/C=C/C(=O)c2nccs2)cc1)Nc1ccccc1`, for which the growth is 2.31% (active) with SR leukemia; 67% with RPMI-8226 leukemia; 90.5% in the assay with OVCAR-8 ovarian; 99.9% in the assay on OVCAR-5 ovarian; 97.2% in the assay with OVCAR-4 ovarian; 112% with SK-OV-3 ovarian. The growth is 91.7% with IGROV1 ovarian, 88.9% in the assay on OVCAR-3 ovarian, 88.5% in the assay on HS 578T breast and 101% in the assay with NCI/ADR-RES ovarian.

`COc1cccc(-c2ccc3c(c2)NC(=O)/C3=C\c2ccc[nH]2)c1`: the growth in the assay with SR leukemia is 8.43% (active); in the assay with RPMI-8226 leukemia, 17.5%; with OVCAR-8 ovarian, 74.2%; in the assay with OVCAR-5 ovarian it was 53.2%; in the assay with OVCAR-4 ovarian, 54.7%; in the assay on SK-OV-3 ovarian, 58.9%. In addition, the growth is 29.7% in the assay with IGROV1 ovarian, 12.7% with OVCAR-3 ovarian, 56.4% with HS 578T breast and 40.4% in the assay with NCI/ADR-RES ovarian.
